# Rab9 promoter act = qHTS Assay for Rab9 Promoter Activators; 320,000 tested, 2.8% active; Potency, µM (titrated, usually from 9.22 µM), for the others: top-dose activation, negative = inhibition, most hits filed as activators; Huh7 Rab9 promoter-luciferase reporter, luminescence, 24 h; note: % of control where 0% means no effect; nearly all actives have a fitted effect of over 60% in size
#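 Luminescence from Amplite-detected luciferase (10 minutes, ambient) reports Rab9 promoter activation. Before that, stable Rab9-luciferase Huh7 cells (1500/well, reduced-serum OP-MEM I plus 10% FBS) were exposed to compound for 24 hours at 37C.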
# ELG1 DNA repair = qHTS screen for small molecules that inhibit ELG1-dependent DNA repair in human embryonic kidney (HEK293T) cells expressing luciferase-tagged ELG1. HEK293T ELG1-luciferase reporter, luminescence, 16 h; DNA damage induced by 5-fluorouridine. Potency, µM (titrated, usually from 46.1 µM), for inactives: at the top dose activity change, negative = inhibition, hits mostly inhibitors. 330,000 tested, 2.3% active; note: % is set by controls: 0 for no effect and ±100 for the full control effect; nearly all actives have a fitted effect of over 55% in size
#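 5-Fluorouridine DNA damage + compound/DMSO, 2,000 cells/well, 16 h, 37 °C/5% CO2. ONE-Glo, 30 min RT, luminescence. Readout = decrease in reporter signal.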
# NPC1 promoter act = qHTS Assay for NPC1 Promoter Activators. 320,000 tested, 2.4% active. Huh7 NPC1 promoter luciferase reporter, 24 h. Potency, µM (top dose mostly 9.22 µM), without a hit: at the highest dose activation, most hits filed as activators. AID 485313, 2010; note: % of control where 0% means no effect; nearly all actives have a fitted effect of over 60% in size
#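 Luminescence read-out of NPC1 promoter-driven luciferase in stably transfected Huh7 cells; compounds delivered in DMSO and left 24 h at 37C, 5% CO2, qHTS titration format.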
# FLuc modulator = qHTS profiling assay for firefly luciferase inhibitor/activator using purifed enzyme and Km concentrations of substrates (counterscreen for miR-21 project) | Luciferin 4-monooxygenase (Photinus pyralis), P08659 | purified FLuc, Km substrates, luminescence inhibition | Potency, µM (doses to about 57.5 µM), without a hit: at the highest dose activity change, negative = inhibition, most hits filed as inhibitors | 360,000 tested, 6.9% active | AID 588342, 2011;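 note: plate controls were vehicle for no effect and reference inhibitor for full effect; nearly all actives have a fitted effect of over 55% in size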
# Target sequence (P08659 whole entry, looked up): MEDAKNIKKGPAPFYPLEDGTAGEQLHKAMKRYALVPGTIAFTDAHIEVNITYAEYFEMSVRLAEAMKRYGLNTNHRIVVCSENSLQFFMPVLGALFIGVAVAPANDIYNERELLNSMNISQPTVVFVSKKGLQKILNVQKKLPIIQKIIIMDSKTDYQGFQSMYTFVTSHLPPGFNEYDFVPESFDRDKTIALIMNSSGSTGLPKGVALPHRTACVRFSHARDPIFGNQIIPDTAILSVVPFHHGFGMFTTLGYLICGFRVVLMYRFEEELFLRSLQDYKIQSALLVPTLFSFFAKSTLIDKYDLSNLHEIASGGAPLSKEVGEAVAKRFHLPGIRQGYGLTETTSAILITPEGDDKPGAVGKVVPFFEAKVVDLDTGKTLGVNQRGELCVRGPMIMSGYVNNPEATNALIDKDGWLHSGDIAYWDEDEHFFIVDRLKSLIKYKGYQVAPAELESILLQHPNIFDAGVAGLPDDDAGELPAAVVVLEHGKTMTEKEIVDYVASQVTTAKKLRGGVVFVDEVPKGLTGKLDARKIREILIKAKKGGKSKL
#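 Biochemical qHTS of compounds, final roughly 60 µM downward over six points, against 10 nM purified firefly luciferase using Km concentrations of substrates (10 uM D-luciferin, 10 uM ATP) in Tris acetate pH 7.5 buffer; luminescence output.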
# SMN2 splice enh = qHTS Assay for Enhancers of SMN2 Splice Variant Expression | HEK293 SMN2-luciferase splicing reporter, luminescence, 30-36 h | AID 1458, 2008 | Potency, µM (titrated, usually from 46.1 µM), without a hit: at the top dose activity change, positive = activation, usual class: activators | 210,000 tested, 2.8% active; note: % of control where 0% means no effect; nearly all actives have a fitted effect of over 55% in size
#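 qHTS luciferase splicing reporter: luminescence rises when SMN2 exon 7 is included in transfected HEK293 cells. Compound exposure lasted 30-36 h at 37C, with 4.5 mM final sodium butyrate as control, followed by a ONE-Glo read.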
# ELG1 genotox = qHTS screen for small molecules that induce genotoxicity in human embryonic kidney (HEK293T) cells expressing luciferase-tagged ELG1; Potency, µM (titrated, usually from 46 µM), for the others: top-dose activity change, positive = activation, usual class: activators; 330,000 tested, 1.3% active; HEK293T ELG1-luciferase reporter, luminescence, 16 h; note: % of control where 0% means no effect; nearly all actives have a fitted effect of over 60% in size
#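 HEK293T cells expressing luciferase-tagged ELG1 were treated with compound or DMSO for 16 hr at 37°C. Luciferase activity was then read after 30 min with ONE-Glo at room temperature; rising signal flags genetic stress.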
# Active calls of the source: *; ? = inconclusive; · = no result shown; [ ] = another dose, or the depositor's remark. Hits are enriched below; roughly 9.3% of the tested compounds scored in any of these assays. Calls come from the whole dose curve; as a rule, active = well fitted curve in the direction sought with a large enough effect; inconclusive = small, poorly fitted or top-dose-only effect, or another doubt; inactive = no such curve, though single readings can be large; an effect the other way counts as inactive or inconclusive. Potency is the fitted concentration of half-maximal effect.
SMILES,Rab9 promoter act,ELG1 DNA repair,NPC1 promoter act,FLuc modulator,SMN2 splice enh,ELG1 genotox
Cn1ncc(Br)c1NC(=O)CSc1ccc(Cl)cc1,-18%,7.3µM*,-8%,-1%,·,-8%
C/C(CC(=O)Nc1ccccn1)=N\NC(=O)C(=O)Nc1cccc(C)c1,-2%,14%,1%,-18%,-1%,2%
CN=c1nc(-c2ccccc2)n(-c2ccccc2)s1,-12%[46.1 µM],?,-5%[46.1 µM],15µM*,?,?
Cc1nc2ccc(NC(=O)c3ccc(=O)[nH]c3)cc2s1,-1%,?,-1%,-6%,·,12%
Cc1ccc(NC(=S)NC2CCSc3ccccc32)cc1C (configuration not stated),1%,-20%,-3%,2%,·,-8%
COc1ccc(-c2nn(-c3ccccc3)cc2/C=N/NC(=O)c2ccc3c(c2)OCO3)cc1,3%,?,1%,?,25%,-8%
O=C(COC(=O)c1ccncc1)Nc1cc(S(=O)(=O)N2CCOCC2)ccc1Cl,-23%,7%,1%,-1%,·,-2%
COc1ccccc1/C=C/C=N/NC(=O)c1cc(-c2ccc(C)o2)[nH]n1,0%,?,1%,15µM*,·,-13%
c1cnc2c(OCc3nc4ccccc4[nH]3)cccc2c1,2.2µM*,?,4µM*,9.5µM*,11µM*,?
CC(C)Sc1nnc(-c2ccc(S(=O)(=O)N3CCOCC3)cc2)n1C,-2%,12%,1%,1%,·,-4%
CCC(NC(=O)Cc1c(C)c2cc3c(cc2oc1=O)OC(C)(C)CC3)C(=O)O (configuration not stated),2µM*,?,3.2µM*,21µM*,·,10%
CCC1(C)Cc2nc3sc(C(=O)O)c(N)c3cc2CO1 (configuration not stated),2%,?,8%,?,17%,10%
O=C(COc1ccccc1)N=C1SC2CS(=O)(=O)CC2N1c1ccc(F)cc1 (configuration not stated),0%,5%,0%,1%,·,-1%
N/C(=N\OC(=O)c1ccc2c(c1)OCO2)c1ccncc1,2.5µM*,?,3.2µM*,1.5µM*,·,?
COC(C(=O)Nc1ccnn1C1CCN(Cc2ccc(CO)o2)CC1)c1ccccc1 (configuration not stated),3%,10%,3%,1%,·,0%
Cc1ccc(/C(N)=N/OC(=O)CCC2CCCC2)cc1,4%,?,-3%,15µM*,22%,11%
Cc1cccc(NC(=O)CSc2ccc(-c3ccc4c(c3)OCO4)nn2)c1C,-1%,?,0%,2%,25%,10%
CC(Sc1nnc(-c2ccco2)n1C)C(=O)Nc1nccs1 (configuration not stated),0%,?,4%,3%,·,-1%
Cc1cc(OCc2cn3cccnc3n2)ccc1Cl,2.8µM*,?,?,21µM*,11µM*,8.2µM*
Cc1ccc(N(CC(=O)NCc2ccco2)C(=O)CNS(=O)(=O)c2ccccc2)c(C)c1,-6%,4%,0%,4%,·,1%
O=C(Oc1ccc2c(c1)OCC2=O)c1ccccc1,0%,11%,-1%,27µM*,11%,1%
COc1ccc(-c2cn3ccccc3n2)cc1,0.4µM*,?,0.56µM*,0.76µM*,·,1.3µM*
COc1ccc(Cl)cc1NC(=O)CSc1nc(NS(=O)(=O)c2ccc(C)cc2)cc(=O)[nH]1,-4%,22%,0%,1%,·,?
O=C(CCN1CCCCC1)N1CCc2c([nH]c3ccccc23)[C@H]1c1cccnc1,·,·,·,·,-2%[9.22 µM],·
COc1ccc(C2=NCN(c3ccc(C)cc3)C(=S)N2)cc1,2.8µM*,?,?,12µM*,?,16µM*
SMILES,Rab9 promoter act,ELG1 DNA repair,NPC1 promoter act,FLuc modulator,SMN2 splice enh,ELG1 genotox
COc1ccc2oc(C(=O)N3CCCc4ccccc43)c(C)c2c1,?,?,?,19µM*,·,16%
Cc1ccc(Nc2nnc(SC(C)C(=O)Nc3c(C)n(C)n(-c4ccccc4)c3=O)s2)cc1 (configuration not stated),0%,-1%,-1%,11µM*,6%,0%
CCOc1ccc(-c2ccc(/C=C3/C(=N)N4C(C)=CSC4=NC3=O)o2)c([N+](=O)[O-])c1,0%,26µM*,4%,-14%,-10%,-6%
CC(C)CN1C(=O)C(=O)N(CC(=O)N(C)CC(=O)Nc2ccc(Cl)c(C(F)(F)F)c2)C1=O,-2%,-23%,-4%,4%,·,1%
Cc1ccc(C)c(-c2cc(C(=O)Nc3cccc(C(=O)O)c3)c3ccccc3n2)c1,-3%,16%,0%,-19%,5%,6%
CCc1ccccc1NC(=S)N(CCN1CCOCC1)C1CCN(C(C)=O)CC1,3%,-14%,-10%,-1%,9%,-11%
Cn1c(=O)[nH]c(=O)c2c1nc(N1CCNCC1)n2Cc1ccccc1,0%,1%,-1%,13%,·,0%
O=C(c1cccc(F)c1)N1CCC[C@@]2(CCN(C(c3ccccc3)c3ccccc3)C2)C1,·,·,·,·,-72%,·
CCc1ccc(NC(=O)CN2CCN(Cc3ccccc3)S2(=O)=O)cc1,·,·,·,-11%,·,·
Cc1ccc(-c2cccc(OC(=O)c3ccccc3F)c2)cc1,7%,?,-8%,5.4µM*,17%,8%
Cc1ccc(C(=O)Nc2ccc3c(c2)OCCO3)o1,?,?,?,3µM*,·,3.3µM*
COc1ccccc1C(=O)O/N=C(\N)c1ccccn1,1.3µM*,?,1.4µM*,11µM*,·,?
CNCc1ccccc1Sc1cc(O)ccc1O,-1%,4%,7%,9.5µM*,-14%,7%
N#C/C(=C(/O)COc1ccc(Cl)cc1)c1nc2ccccc2s1,-2%,?,4%,24µM*,-15%,-10%
O=C(c1ccc(N2CCN(C(=O)c3ccc(F)cc3F)CC2)cc1)c1cccc(F)c1,-2%,15µM*,-5%,-1%,·,-7%
Cc1ccc2nc(N3C(=O)C(O)=C(C(=O)c4cc5ccccc5o4)C3c3cccs3)sc2c1 (configuration not stated),21%,?,27%,4.8µM*,9%,?
O=C(NCCCCc1ccccc1)C1CC(c2cc(C(F)(F)F)cc(C(F)(F)F)c2)=NO1 (configuration not stated),-6%,0%,-1%,1%,·,-2%
CCc1nc2ccccc2c(C(=O)Oc2cccc3cccnc23)c1C,12%,?,7%,15µM*,-19%,-10%
O=C(CCCN1C(=O)S/C(=C\C=C\c2ccccc2)C1=O)Nc1ccc(O)cc1,24%,?,?,?,·,?
CCOC(=O)C1CCC(CN(Cc2ccc(OC)cc2)S(=O)(=O)c2ccc(C)cc2)CC1 (configuration not stated),·,·,·,-1%,·,·
